Results reported in PubChem BioAssay.
Active and inactive are the calls of the source. Rule as the data show it, unless noted: active = response above about 15%; inactive = the rest.

Key:
[1] = inhibitors of CD8+ T cell-vesicle binding, pilot screen, LFA-1/ICAM-1 modulator project, MLPCN validation set, flow cytometry (AID 2523;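 active = response below a set limit, under 55% cells CD8-positive and vesicle-bound, and CD8 cells' 90th-percentile brightness under 279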;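 as to vesicle binding response: mean PE anti-B7-1 fluorescence of CD8+ cells relative to row control; 100% = QL9-loaded vesicles with DMSO vehicle in the same plate row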); conditions: 2C mouse CD8+ T cells, at 7 µM, stronger effect = lower value; double positive events: measured here: CD8+/vesicle+ event percentage
[2] = target: Integrin beta-1 (Homo sapiens) + Integrin alpha-4 (Homo sapiens) (UniProt P13612+P05556); test: inhibition of HUTS-21 binding to VLA-4, pilot screen, VLA-4 allosteric modulator project, U937 cells, HUTS-21 mAb, flow cytometry, validation set (AID 2674;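 active = inhibition above 50%, about 3 SD of the validation set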;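 also: antibody binding induced by the VLA-4 ligand LDV present at three times its Kd; 0% = LDV ligand with antibody and no compound and 100% = antibody without LDV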); conditions: HUTS-21 LIBS mAb binding, at 6.7 µM, stronger effect = higher value, binding induced by LDV ligand
Sequence of Integrin beta-1 (Homo sapiens) + Integrin alpha-4 (Homo sapiens) (P05556 whole entry, looked up): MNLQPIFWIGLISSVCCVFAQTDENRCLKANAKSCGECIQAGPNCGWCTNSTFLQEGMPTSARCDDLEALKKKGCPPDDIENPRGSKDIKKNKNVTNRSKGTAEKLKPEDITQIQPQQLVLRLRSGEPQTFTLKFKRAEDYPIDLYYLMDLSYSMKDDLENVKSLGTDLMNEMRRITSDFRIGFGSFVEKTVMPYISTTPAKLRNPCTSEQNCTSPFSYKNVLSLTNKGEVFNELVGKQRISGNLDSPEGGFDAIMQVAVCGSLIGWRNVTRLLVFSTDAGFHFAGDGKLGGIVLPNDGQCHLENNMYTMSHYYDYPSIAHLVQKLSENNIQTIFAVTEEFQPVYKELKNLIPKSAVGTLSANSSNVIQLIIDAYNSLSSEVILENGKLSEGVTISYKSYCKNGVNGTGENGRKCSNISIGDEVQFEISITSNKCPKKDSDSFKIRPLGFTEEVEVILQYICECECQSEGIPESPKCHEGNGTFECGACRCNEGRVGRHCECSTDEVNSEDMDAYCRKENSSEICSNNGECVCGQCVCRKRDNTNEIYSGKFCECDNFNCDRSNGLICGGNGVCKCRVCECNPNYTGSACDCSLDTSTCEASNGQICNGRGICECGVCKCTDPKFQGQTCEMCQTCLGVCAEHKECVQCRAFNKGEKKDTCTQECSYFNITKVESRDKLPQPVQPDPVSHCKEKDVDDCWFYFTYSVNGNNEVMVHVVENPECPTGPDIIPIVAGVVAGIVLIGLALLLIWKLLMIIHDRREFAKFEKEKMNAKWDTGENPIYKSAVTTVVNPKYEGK
Sequence of Integrin beta-1 (Homo sapiens) + Integrin alpha-4 (Homo sapiens) (P13612 whole entry, looked up): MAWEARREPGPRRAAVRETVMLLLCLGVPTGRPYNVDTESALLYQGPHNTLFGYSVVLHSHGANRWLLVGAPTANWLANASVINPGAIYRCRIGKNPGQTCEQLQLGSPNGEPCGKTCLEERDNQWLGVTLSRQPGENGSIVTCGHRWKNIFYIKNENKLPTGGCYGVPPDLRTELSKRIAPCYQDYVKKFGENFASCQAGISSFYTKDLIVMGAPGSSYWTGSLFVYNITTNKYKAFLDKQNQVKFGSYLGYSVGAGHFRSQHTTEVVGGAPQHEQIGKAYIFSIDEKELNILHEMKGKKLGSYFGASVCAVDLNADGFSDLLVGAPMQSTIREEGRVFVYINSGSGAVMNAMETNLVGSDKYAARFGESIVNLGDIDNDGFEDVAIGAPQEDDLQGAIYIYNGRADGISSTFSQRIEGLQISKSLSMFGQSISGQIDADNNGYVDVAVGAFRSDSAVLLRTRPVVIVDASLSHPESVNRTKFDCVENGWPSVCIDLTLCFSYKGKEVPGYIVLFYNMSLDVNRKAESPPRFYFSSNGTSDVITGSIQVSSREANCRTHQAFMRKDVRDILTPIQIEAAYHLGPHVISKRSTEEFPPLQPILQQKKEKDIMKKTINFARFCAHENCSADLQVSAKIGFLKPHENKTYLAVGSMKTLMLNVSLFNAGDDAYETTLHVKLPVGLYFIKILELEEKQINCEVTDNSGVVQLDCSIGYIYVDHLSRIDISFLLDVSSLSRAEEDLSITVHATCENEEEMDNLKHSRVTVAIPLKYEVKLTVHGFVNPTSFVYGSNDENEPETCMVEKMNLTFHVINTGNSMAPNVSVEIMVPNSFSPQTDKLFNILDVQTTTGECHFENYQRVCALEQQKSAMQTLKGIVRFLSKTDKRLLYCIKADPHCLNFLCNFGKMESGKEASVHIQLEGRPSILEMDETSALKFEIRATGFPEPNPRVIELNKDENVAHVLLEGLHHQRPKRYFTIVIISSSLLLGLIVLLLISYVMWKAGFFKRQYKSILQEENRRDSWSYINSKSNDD

[3] = superoxide lowering in aged yeast cells, pilot screen, validation compound set (AID 2706;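 active = superoxide response below 65% of plate, a cut near 3 SD across the whole screen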;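 also: yeast exposed to compound for one week at 30 degrees C before staining; 100% = mean of all compound wells on the same plate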); conditions: S. cerevisiae aging, superoxide DHE fluorescence; at 10 µM, stronger effect = lower value
[4] = target: Beta-adrenergic receptor kinase 1 (Homo sapiens) (UniProt P25098); test: GRK2 binders displacing RNA aptamer, biochemical, validation, human GRK2, bead flow cytometry (AID 488806;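 active = aptamer binding inhibition above 30%, about 3 SD of noise from non-fluorescent compounds; inactive = inhibition at or below 30%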); conditions: bead-bound GRK2, FAM-aptamer displacement, at 10 µM, stronger effect = higher value
Sequence of Beta-adrenergic receptor kinase 1 (Homo sapiens) (P25098 whole entry, looked up): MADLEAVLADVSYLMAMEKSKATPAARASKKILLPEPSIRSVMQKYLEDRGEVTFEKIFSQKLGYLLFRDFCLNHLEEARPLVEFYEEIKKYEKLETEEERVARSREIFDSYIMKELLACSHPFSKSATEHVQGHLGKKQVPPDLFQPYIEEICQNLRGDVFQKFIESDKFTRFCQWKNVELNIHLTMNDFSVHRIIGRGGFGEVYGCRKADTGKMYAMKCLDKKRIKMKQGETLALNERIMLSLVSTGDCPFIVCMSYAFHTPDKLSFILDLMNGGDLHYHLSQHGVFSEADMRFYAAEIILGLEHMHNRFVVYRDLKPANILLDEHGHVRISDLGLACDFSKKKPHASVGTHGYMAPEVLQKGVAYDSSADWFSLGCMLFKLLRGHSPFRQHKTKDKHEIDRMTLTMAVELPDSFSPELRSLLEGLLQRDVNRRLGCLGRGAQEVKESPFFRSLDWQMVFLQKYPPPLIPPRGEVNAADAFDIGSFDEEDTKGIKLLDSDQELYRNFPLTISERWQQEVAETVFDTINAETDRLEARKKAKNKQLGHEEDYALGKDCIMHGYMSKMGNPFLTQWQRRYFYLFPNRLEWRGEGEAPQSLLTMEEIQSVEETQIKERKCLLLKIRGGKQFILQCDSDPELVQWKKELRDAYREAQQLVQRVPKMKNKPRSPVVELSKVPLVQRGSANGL

[5] = target: Beta-2 adrenergic receptor (Homo sapiens) (UniProt P07550); test: beta2AR agonists driving receptor internalization, pilot screen, cell-based, FAP fluorogen, flow cytometry, validation set (AID 504459;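 active = percent response above 42, roughly 3 SD of non-fluorescent test compounds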;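 also: agonist-driven loss of surface beta2AR via internalization measured by FAP dye flow cytometry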); conditions: Am2.2-beta2AR cells, FAP surface receptor flow cytometry; at 10 µM; stronger effect = higher value
Sequence of Beta-2 adrenergic receptor (Homo sapiens) (P07550 whole entry, looked up): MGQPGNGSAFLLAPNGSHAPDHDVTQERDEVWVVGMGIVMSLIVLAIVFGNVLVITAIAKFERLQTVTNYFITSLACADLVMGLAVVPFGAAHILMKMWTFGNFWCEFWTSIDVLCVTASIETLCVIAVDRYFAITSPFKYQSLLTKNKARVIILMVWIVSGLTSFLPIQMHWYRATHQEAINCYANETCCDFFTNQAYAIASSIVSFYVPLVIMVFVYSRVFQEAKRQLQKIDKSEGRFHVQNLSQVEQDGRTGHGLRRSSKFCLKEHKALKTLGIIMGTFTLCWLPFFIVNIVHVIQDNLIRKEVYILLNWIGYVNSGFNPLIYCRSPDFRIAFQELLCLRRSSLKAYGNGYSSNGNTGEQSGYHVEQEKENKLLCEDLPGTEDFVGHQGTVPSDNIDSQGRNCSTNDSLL

[6] = target: AP-2 complex subunit beta (Homo sapiens) (UniProt P63010); test: inhibitors of arrestin peptide binding to AP2, pilot screen, biochemical, validation set, GST-AP2 beads, flow cytometry (AID 504541;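 active = inhibition above 54%, about 3 SD of non-fluorescent compounds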;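 also: AP2 carries R879A mutation and is captured from E. coli lysate; bead-bound FITC arrestin peptide fluorescence measuring arrestin peptide binding to AP2; 0% = DMSO wells and 100% = excess unlabeled arrestin peptide control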); conditions: FITC arrestin peptide, at 10 µM, stronger effect = higher value, AP2 beta2 appendage fragment, R879A mutant
Sequence of AP-2 complex subunit beta (Homo sapiens) (P63010 whole entry, looked up, the tested form may be a part, one chain of several): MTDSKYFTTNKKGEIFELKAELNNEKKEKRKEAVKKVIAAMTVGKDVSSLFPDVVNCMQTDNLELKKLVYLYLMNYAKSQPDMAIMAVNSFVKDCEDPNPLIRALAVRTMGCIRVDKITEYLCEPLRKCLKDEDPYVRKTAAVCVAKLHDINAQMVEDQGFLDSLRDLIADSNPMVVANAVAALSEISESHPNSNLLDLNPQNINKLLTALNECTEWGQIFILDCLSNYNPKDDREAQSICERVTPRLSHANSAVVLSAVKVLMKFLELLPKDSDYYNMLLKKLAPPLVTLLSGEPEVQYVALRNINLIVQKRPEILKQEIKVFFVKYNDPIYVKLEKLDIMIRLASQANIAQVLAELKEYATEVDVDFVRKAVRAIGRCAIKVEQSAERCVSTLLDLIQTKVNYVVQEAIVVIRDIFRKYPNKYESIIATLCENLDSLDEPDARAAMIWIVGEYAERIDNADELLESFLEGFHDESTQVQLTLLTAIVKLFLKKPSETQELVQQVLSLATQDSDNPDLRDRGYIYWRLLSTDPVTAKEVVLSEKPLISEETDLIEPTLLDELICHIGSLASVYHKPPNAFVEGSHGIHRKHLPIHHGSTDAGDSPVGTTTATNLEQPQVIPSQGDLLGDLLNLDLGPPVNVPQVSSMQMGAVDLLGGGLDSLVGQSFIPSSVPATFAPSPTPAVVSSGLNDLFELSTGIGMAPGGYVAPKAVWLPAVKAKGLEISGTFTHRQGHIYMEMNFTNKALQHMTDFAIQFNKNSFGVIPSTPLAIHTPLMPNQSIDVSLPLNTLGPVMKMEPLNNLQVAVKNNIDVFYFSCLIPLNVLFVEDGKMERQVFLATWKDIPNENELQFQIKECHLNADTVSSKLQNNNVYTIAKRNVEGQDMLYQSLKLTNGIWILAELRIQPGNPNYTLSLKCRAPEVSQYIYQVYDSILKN

[7] = yeast V-ATPase proton transport modulators, S. cerevisiae, pHLuorin, HTS validation (AID 504600);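 also: plate controls were DMSO for no effect and reference compound for full effect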; conditions: S. cerevisiae pHLuorin cytosolic pH, at 10 µM, stronger effect = higher value
[8] = test system: anti-desmoglein-3 scFv antibody binding to human DSG3; test: inhibitors of anti-DSG3 scFv binding to DSG3, pilot screen, biochemical, validation compound set, bead-based, flow cytometry (AID 588368;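 active = binding below the plate cutoff, the plate median minus 3 SD, with a reading above zero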;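 also: signal is the median channel fluorescence of bead-bound GFP antibody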); conditions: Protein G beads, DSG3-Fc, scFv-GFP binding, at 10 µM, stronger effect = lower value
[9] = inhibitors of fungal efflux pumps CDR1, CDR2, MDR1, pilot screen, validation compound set, multiplex, phenotypic (AID 588506;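 active = efflux inhibition above 0.42, the validation set average plus 4 SD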;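 also: Nile Red retained in cells so higher fluorescence means more efflux inhibition; 0 = negative control wells and 1 = enniatin B 25 µM full block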); conditions: S. cerevisiae pump-expressing triplex, Nile Red efflux flow cytometry; at 10 µM; stronger effect = higher value; the pumps come from Candida albicans
[10] = target: ATP-binding cassette sub-family B member 6 (Homo sapiens) (UniProt Q9NP58); test: ABCB6 transporter inhibitors, pilot screen, K562-ABCB6 cells, flow cytometry, validation set (AID 588550;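 active = inhibition above the screen-wide mean plus 3 SD, about 51%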;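 also: 0% = DMSO wells and 100% = benzethonium chloride 70 µM positive control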); conditions: K562-ABCB6 porphyrin accumulation, 1 h, at 10 µM, stronger effect = higher value
Sequence of ATP-binding cassette sub-family B member 6 (Homo sapiens) (Q9NP58 whole entry, looked up): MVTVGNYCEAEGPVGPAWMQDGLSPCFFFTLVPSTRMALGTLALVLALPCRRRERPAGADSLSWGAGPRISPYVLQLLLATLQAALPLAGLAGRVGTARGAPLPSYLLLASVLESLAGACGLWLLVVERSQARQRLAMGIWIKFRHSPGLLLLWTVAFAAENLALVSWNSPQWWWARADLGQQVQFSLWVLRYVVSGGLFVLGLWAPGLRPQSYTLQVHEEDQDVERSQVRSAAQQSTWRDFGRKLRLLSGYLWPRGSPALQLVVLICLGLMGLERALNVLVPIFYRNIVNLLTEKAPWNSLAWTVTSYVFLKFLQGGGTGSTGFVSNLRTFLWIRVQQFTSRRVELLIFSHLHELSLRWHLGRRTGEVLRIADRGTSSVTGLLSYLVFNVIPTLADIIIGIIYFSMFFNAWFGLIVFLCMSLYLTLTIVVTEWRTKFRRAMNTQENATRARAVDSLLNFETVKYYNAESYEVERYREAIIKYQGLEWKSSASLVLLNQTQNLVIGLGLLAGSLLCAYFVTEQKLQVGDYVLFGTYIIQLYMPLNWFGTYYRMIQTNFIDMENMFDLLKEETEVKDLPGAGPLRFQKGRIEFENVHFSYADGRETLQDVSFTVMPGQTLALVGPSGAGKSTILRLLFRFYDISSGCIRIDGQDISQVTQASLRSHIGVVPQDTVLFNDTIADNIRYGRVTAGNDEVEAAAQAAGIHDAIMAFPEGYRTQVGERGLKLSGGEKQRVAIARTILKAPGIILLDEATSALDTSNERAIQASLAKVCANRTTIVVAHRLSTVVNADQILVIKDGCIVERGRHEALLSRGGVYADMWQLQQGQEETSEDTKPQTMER

[11] = promoters of myeloid differentiation in arrested cells, primary screen, cell-based, GFP/MAC1 double positive, flow cytometry, validation set (AID 588685;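 active = differentiation response of at least 50%, scaled between solvent and reference control, from cells with both markers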;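 also: compound exposure lasts four days before antibody staining and flow analysis; 0% = DMSO wells and 100% = 5 µM fulvestrant positive control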); conditions: ER-HoxA9 marrow cells, stronger effect = higher value, normalized: vehicle 0, fulvestrant 100

| SMILES | double positive events [1] | vesicle binding response [1] | inhibition [2] | superoxide response (% of plate) [3] | aptamer binding inhibition [4] | response [5] | inhibition [6] | response [7] | binding (% of control) [8] | efflux inhibition (fraction of control) [9] | inhibition [10] | differentiation response [11] |
| --- | --- | --- | --- | --- | --- | --- | --- | --- | --- | --- | --- | --- |
| Cc1ccc2c(c1)c1c(n2C)C(=O)CCC1 | 57.6% | 126% (inactive) | -7.79% (inactive) | 86.4% (inactive) | 2% (inactive) | 6.59% (inactive) | -3.89% (inactive) | -3.07% (inactive) | 97.9% (inactive) | 0.41 (inactive) | 0% (inactive) | -8.96% (inactive) |
| O=C1N[C@@H](Cc2cnc[nH]2)C(=O)N2CCC[C@@H]12 | 59.8% | 103% (inactive) | 12.3% (inactive) | 125% (inactive) | 2% (inactive) | 6.03% (inactive) | -3.62% (inactive) | 6.06% (inactive) | 100% (inactive) | -0.07 (inactive) | -2% (inactive) | -7.5% (inactive) |
| CC(=O)c1c(C)[nH]c(C(=O)OCc2ccccc2)c1C | 60.2% | 120% (inactive) | 1.59% (inactive) | 103% (inactive) | 3% (inactive) | -5.41% (inactive) | 9.32% (inactive) | 0.36% (inactive) | 103% (inactive) | -0.25 (inactive) | 1% (inactive) | -13.3% (inactive) |
| Cc1oc2c(CN3CCCC3)c(O)ccc2c(=O)c1-c1ccc(Cl)cc1 | 75.9% | 328% (inactive) | 3.14% (inactive) | 81.5% (inactive) | 1% (inactive) | -23.2% (inactive) | 6.26% (inactive) | -0.55% (inactive) | 96.9% (inactive) | 0 (inactive) | 10% (inactive) | -1.05% (inactive) |
| COc1ccc(S(=O)(=O)NC(Cc2cnc[nH]2)C(=O)O)cc1 (configuration not stated) | 49.4% | 8.1% (active) | 9.13% (inactive) | 100% (inactive) | 1% (inactive) | -7.36% (inactive) | -1% (inactive) | 1.95% (inactive) | 99.1% (inactive) | -0.35 (inactive) | -19% (inactive) | -20% (inactive) |
| COc1ccc(C(=O)Nc2nc3ccccc3c(=O)[nH]2)cc1 | 65.5% | 352% (inactive) | 3.67% (inactive) | 84.4% (inactive) | 0% (inactive) | 37.4% (inactive) | 4.94% (inactive) | -8.54% (inactive) | 99.1% (inactive) | -0.03 (inactive) | 4% (inactive) | 0% (inactive) |
| COc1ccc(C(=O)/C=C2/c3ccccc3CC(C)(C)N2C)cc1 | 59.8% | 124% (inactive) | 2.93% (inactive) | 99% (inactive) | 3% (inactive) | 23.7% (inactive) | -8.96% (inactive) | -3.68% (inactive) | 98.3% (inactive) | -0.25 (inactive) | 7% (inactive) | -7.5% (inactive) |
| O=c1[nH]cnc2c1ncn2[C@@H]1O[C@H](CO)[C@@H](O)[C@H]1O | 62% | 140% (inactive) | -15.6% (inactive) | 86.8% (inactive) | 2% (inactive) | -18% (inactive) | -10.3% (inactive) | -0.11% (inactive) | 106% (inactive) | 0.12 (inactive) | 5% (inactive) | -7.94% (inactive) |
| CCC12CN3CC(CC)(CN(C1)C31C(=O)N(C)c3ccc(C)cc31)C2=O (configuration not stated) | 59.5% | 181% (inactive) | -2.82% (inactive) | 94.6% (inactive) | -3% (inactive) | -18.8% (inactive) | 0.32% (inactive) | 4.91% (inactive) | 102% (inactive) | 0 (inactive) | -1% (inactive) | -10.9% (inactive) |
| CCOCc1cc(C)[nH]c(=O)c1C#N | 60.2% | 225% (inactive) | 3.67% (inactive) | 98.3% (inactive) | 2% (inactive) | 1.78% (inactive) | -6.13% (inactive) | 1.03% (inactive) | 102% (inactive) | -0.21 (inactive) | 7% (inactive) | -4% (inactive) |
| O=C(c1cc2cc(Br)ccc2o1)N1CCCCC1 | 63.8% | 320% (inactive) | 10.5% (inactive) | 86.2% (inactive) | -4% (inactive) | -13.7% (inactive) | -1.81% (inactive) | -0.39% (inactive) | 73.3% (active) | 0.05 (inactive) | 6% (inactive) | 4% (inactive) |
| Cn1c2[n+](c3ccc(Cl)cc3c1=O)Cc1ccccc1-2 | 69% | 278% (inactive) | -13% (inactive) | 97.2% (inactive) | 1% (inactive) | -8.51% (inactive) | 1.06% (inactive) | 7.46% (inactive) | 107% (inactive) | 0.21 (inactive) | 10% (inactive) | 20.6% (inactive) |
| O=C(c1ccccc1)N1CCN(C(=O)c2ccccc2)CC1 | 57.3% | 175% (inactive) | -0.43% (inactive) | 102% (inactive) | 7% (inactive) | -22.4% (inactive) | -3.54% (inactive) | -5.95% (inactive) | 104% (inactive) | -0.13 (inactive) | 3% (inactive) | 12% (inactive) |
| CC(C)=CCCC(C)CN1CCC(N2CCC(C(=O)N3CCCC3)CC2)CC1 (configuration not stated) | 66.5% | 278% (inactive) | -11.3% (inactive) | 93.3% (inactive) | -12% (inactive) | 35% (inactive) | -10.9% (inactive) | -0.07% (inactive) | 106% (inactive) | -0.03 (inactive) | 5% (inactive) | -7.2% (inactive) |
| Cc1oc(/C=N/NC(=O)CC2(C)OCCO2)cc1Br | 60.6% | 93.4% (inactive) | 4.27% (inactive) | 107% (inactive) | -3% (inactive) | 4.99% (inactive) | 0.64% (inactive) | 68.3% (active) | 104% (inactive) | -0.245 (inactive) | 18% (inactive) | -0.18% (inactive) |
| Cc1csc(CCc2nc(C)cs2)n1 | 55.3% | 130% (inactive) | 2.93% (inactive) | 108% (inactive) | 1% (inactive) | -2.9% (inactive) | -2.65% (inactive) | 0.13% (inactive) | 102% (inactive) | 0.01 (inactive) | 17% (inactive) | -4.57% (inactive) |
| CCN(CC)CCNC(=O)c1cc(S(C)(=O)=O)ccc1OC | 58.8% | 219% (inactive) | -1.79% (inactive) | 88.3% (inactive) | 4% (inactive) | 4.46% (inactive) | -1.05% (inactive) | 4.62% (inactive) | 101% (inactive) | -0.28 (inactive) | 5% (inactive) | -5.6% (inactive) |
| C=CCN1C(=O)c2oc3ccccc3c(=O)c2C1c1ccc(O)c(OC)c1 (configuration not stated) | 60.1% | 150% (inactive) | 10.5% (inactive) | 102% (inactive) | 2% (inactive) | 105% (active) | -0.24% (inactive) | 2.05% (inactive) | 99.1% (inactive) | 0.37 (inactive) | 0% (inactive) | 40.8% (inactive) |
| CCOc1ccccc1Oc1coc2cc(OCC(=O)O)ccc2c1=O | 63.5% | 156% (inactive) | 1.44% (inactive) | 111% (inactive) | 10% (inactive) | -21.7% (inactive) | -11% (inactive) | 5.03% (inactive) | 106% (inactive) | -0.09 (inactive) | -2% (inactive) | -8.93% (inactive) |
| N/C(=N/OS(=O)(=O)c1ccc([N+](=O)[O-])cc1)c1ccncc1 | 61.1% | 135% (inactive) | 1.59% (inactive) | 108% (inactive) | 1% (inactive) | -5.72% (inactive) | -1.57% (inactive) | 6.86% (inactive) | 107% (inactive) | -0.08 (inactive) | 18% (inactive) | -8.96% (inactive) |
| COc1ccc(CCn2c(C)cc3c(c2=O)C(c2ccncc2)C(C#N)=C(N)O3)cc1OC (configuration not stated) | 59.3% | 179% (inactive) | -1.79% (inactive) | 102% (inactive) | 6% (inactive) | 10.6% (inactive) | -6.51% (inactive) | 0.22% (inactive) | 101% (inactive) | -0.13 (inactive) | 6% (inactive) | 12% (inactive) |
| CCCN1C[C@H](CSC)C[C@@H]2c3cccc4[nH]cc(c34)C[C@H]21 | 58.9% | 167% (inactive) | -8.78% (inactive) | 77.2% (inactive) | -1% (inactive) | -19.4% (inactive) | 1.85% (inactive) | 78.5% (active) | 105% (inactive) | 0 (inactive) | -37% (inactive) | -10.9% (inactive) |
| COc1ccc(/C=C2\CCc3ccccc3C2=O)c(OC)c1OC | 68.5% | 262% (inactive) | 2.3% (inactive) | 94.8% (inactive) | 3% (inactive) | -0.85% (inactive) | -2.94% (inactive) | 5.35% (inactive) | 102% (inactive) | 0.15 (inactive) | 5% (inactive) | 31.2% (inactive) |
| CC(C)(C)C(=O)NC(=S)Nc1sc2c(c1C(N)=O)CCC2 | 60.2% | 119% (inactive) | -4.52% (inactive) | 109% (inactive) | 2% (inactive) | 7.03% (inactive) | 2.56% (inactive) | -1.19% (inactive) | 96.6% (inactive) | -0.24 (inactive) | 4% (inactive) | -29.6% (inactive) |
| CC(C)C1Cc2[nH]c(=O)c(C(=O)O)cc2CO1 (configuration not stated) | 64.9% | 1810% (inactive) | 25.5% (inactive) | 95.9% (inactive) | 4% (inactive) | -2.38% (inactive) | -1.16% (inactive) | -0.04% (inactive) | 94.2% (inactive) | -0.1 (inactive) | 10% (inactive) | 3.18% (inactive) |
| CC[n+]1ccc2cc(OC)c(OC)cc2c1Cc1ccc(OC)c(OC)c1 | 64% | 174% (inactive) | -10.5% (inactive) | 98.6% (inactive) | 2% (inactive) | -11.2% (inactive) | -12.4% (inactive) | -0.56% (inactive) | 106% (inactive) | -0.09 (inactive) | 6% (inactive) | -1.05% (inactive) |
